The whole screen tested about 57,000 sequences, of which about 4,100 (7.2%) were called active. Rule as the data show it: active = GI50 up to about 1.1 µM and inactive = higher. Not all results are given here. Potency and affinity values are given separately.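 Five compound concentrations were applied to cells in 96-well plates for 48 hours; endpoints were derived by simple linear interpolation of the resulting dose-response curve. GI50 = concentration required for 50% inhibition of growth.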
What follows are substances tested on SK-MEL-5 (assay: NCI tumour cell line growth inhibition, 48 h).

Substance | GI50
cis-Bis[[(trimethylsilyl)methyl]amino]tetrachloroplatinum(IV), CHEMBL2146191 | 3.48 µM
[Bis(aminomethyl)tetramethylenesilane]tetrachloropaltinum(IV), CHEMBL2146189 | 5.77 µM
CISPLATIN, CHEMBL11359 | 2.69 µM
[Bis(aminomethyl)tetramethylenesilane]dichloropaltinum(II), CHEMBL2146205 | 14.8 µM
[Bis(aminomethyl)pentamethylenesilane]dichloropaltinum(II), CHEMBL2146202 | 3.3 µM
[Bis(aminomethyl)diethylsilane]tetrachloroplatinum(IV), CHEMBL2146203 | 73.8 µM
[Bis(aminomethyl)ethylmethylsilane]tetrachloroplatinum(IV), CHEMBL2146192 | 1.15 µM
[Bis(aminomethyl)pentamethylenesilane]tetrachloropaltinum(IV), CHEMBL2146204 | 3.21 µM
mu-(1,7-nanodiamine-N,N')bis-(cis-aminedichloroplatimum (II)), CHEMBL2146215 | 5.82 µM
[Bis(aminomethyl)dimethylsilane]dichloroplatinum (II), CHEMBL2146201 | 11.2 µM
[Bis(aminomethyl)dimethylsilane]tetrachloroplatinum(IV), CHEMBL2146190 | 3.85 µM

— ChEMBL document CHEMBL1201862, “PubChem BioAssay data set” (2004)
